In PubChem BioAssay:
For some of these results: Results with a measured potency or affinity are listed apart. Activity calls are given as the source filed them. Unless noted, the rule behind the calls is not given here.

How the values were obtained:
[1] = biological target: Calcium-dependent protein kinase 1 (Plasmodium falciparum (isolate 3D7)) (UniProt P62344); test: PfCDPK1 kinase inhibitors, biochemical, TCAMS library (AID 1159585; cut-off not given, nearly all actives have IC50 up to about 0.98 µM;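 note: inhibitors leave more ATP so luminescence rises with inhibition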); details: recombinant PfCDPK1, Kinase-Glo ATP depletion luminescence
Chain of Calcium-dependent protein kinase 1 (Plasmodium falciparum (isolate 3D7)) (P62344 whole entry, looked up): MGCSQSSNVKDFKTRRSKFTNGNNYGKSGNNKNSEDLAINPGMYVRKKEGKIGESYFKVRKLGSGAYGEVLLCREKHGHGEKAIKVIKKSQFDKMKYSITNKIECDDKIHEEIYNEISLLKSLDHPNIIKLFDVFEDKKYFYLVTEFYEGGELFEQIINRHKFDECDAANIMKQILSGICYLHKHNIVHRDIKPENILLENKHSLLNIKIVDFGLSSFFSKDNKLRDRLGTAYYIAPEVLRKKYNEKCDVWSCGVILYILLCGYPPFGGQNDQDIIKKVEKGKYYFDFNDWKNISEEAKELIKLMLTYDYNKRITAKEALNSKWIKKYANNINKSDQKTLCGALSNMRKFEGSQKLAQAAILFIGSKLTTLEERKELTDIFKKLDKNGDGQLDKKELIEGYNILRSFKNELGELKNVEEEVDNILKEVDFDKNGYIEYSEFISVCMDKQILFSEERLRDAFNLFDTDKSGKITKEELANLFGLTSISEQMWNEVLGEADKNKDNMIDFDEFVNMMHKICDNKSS

[2] = biological target: Plasmodium falciparum protein kinase 6 (PK6, PF3D7_1337100) (UniProt Q8IDW1); test: PfPK6 kinase inhibitors, biochemical, TCAMS library (AID 1159586); details: recombinant PfPK6, Kinase-Glo ATP depletion luminescence
Chain of Plasmodium falciparum protein kinase 6 (PK6, PF3D7_1337100) (Q8IDW1 1-305): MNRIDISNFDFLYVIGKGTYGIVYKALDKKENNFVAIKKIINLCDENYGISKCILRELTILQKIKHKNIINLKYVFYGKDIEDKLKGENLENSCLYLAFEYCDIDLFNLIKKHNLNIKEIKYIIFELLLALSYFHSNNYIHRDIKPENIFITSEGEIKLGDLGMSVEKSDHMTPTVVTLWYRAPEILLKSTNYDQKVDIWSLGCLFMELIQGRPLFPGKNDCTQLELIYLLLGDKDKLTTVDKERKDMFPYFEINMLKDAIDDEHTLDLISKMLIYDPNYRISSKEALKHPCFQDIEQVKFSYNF

[3] = biological target: Protein kinase 7 (PK7), Plasmodium falciparum 3D7 (PF3D7_0213400) (UniProt Q7YTF7); test: inhibition of Plasmodium PK7 catalytic activity – biochemical, TCAMS antimalarial set, Kinase-Glo luminescence (AID 1159587); details: recombinant PfPK7, Kinase-Glo ATP depletion luminescence
Chain of Protein kinase 7 (PK7), Plasmodium falciparum 3D7 (PF3D7_0213400) (Q7YTF7 1-343): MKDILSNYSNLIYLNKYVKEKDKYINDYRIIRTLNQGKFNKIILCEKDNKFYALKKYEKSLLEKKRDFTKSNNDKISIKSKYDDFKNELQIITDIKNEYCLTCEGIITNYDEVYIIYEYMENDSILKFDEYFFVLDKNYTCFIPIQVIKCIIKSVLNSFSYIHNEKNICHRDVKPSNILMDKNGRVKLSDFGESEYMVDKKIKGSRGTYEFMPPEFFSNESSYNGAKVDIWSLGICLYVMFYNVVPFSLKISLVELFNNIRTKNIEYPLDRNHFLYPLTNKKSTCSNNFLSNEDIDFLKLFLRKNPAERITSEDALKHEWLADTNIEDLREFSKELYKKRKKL

[4] = biological target: Calcium-dependent protein kinase 4 (Plasmodium falciparum (isolate 3D7)) (UniProt Q8IBS5); test: PfCDPK4 kinase inhibitors, biochemical, TCAMS library (AID 1159588; cut-off not given, nearly all actives have IC50 up to about 0.91 µM); details: recombinant PfCDPK4, Kinase-Glo ATP depletion luminescence
Chain of Calcium-dependent protein kinase 4 (Plasmodium falciparum (isolate 3D7)) (Q8IBS5 whole entry, looked up): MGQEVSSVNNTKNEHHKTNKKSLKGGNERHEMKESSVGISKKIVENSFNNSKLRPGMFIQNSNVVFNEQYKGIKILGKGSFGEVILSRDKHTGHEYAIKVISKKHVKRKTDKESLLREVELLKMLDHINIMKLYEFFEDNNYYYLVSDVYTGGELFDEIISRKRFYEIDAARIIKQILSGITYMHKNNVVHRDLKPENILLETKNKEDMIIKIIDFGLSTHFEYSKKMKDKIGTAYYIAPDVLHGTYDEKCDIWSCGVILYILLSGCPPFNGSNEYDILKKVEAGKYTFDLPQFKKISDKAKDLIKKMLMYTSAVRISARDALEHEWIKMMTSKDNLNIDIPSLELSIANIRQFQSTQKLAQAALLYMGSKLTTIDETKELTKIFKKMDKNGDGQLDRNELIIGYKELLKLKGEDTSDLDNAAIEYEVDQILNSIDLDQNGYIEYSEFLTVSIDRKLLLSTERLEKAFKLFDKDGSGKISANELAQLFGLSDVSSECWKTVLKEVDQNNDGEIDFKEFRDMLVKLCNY

Measured: outcome

O=C(Cc1ccc[n+]([O-])c1)Nc1ccc(-c2cccc(-c3nc4ccc(C(F)(F)F)cc4[nH]3)c2)cc1
inactive: [1] | [2] | [3] | [4]

CN(C)c1nc(NCc2ccccc2)nc(N/N=C/c2cc([N+](=O)[O-])ccc2O)n1
inactive: [1] | [2] | [3] | [4]

O=C(N/C=N/c1cc([N+](=O)[O-])c(-c2cccnc2)n1-c1ccc(O)cc1)c1ccccc1
inactive: [1] | [2] | [3] | [4]

O=C1C=CC(=C2NC(c3ccccc3)=C(c3ccc4oc5ccc(C6=C(c7ccccc7)NC(=C7C=CC(=O)C=C7)N6)cc5c4c3)N2)C=C1
inactive: [1] | [2] | [3] | [4]

Nc1c2c(nc3ccccc13)/C(=C/c1ccc(O)cc1)CCC2
inactive: [1] | [2] | [3] | [4]

O=C(O)CCSSc1cccc[n+]1[O-]
inactive: [1] | [2] | [3] | [4]

c1cc2nc(CCCCc3nc4ccc(C5=N[C@@H]6CCCC[C@@H]6N5)cc4[nH]3)[nH]c2cc1C1=N[C@@H]2CCCC[C@@H]2N1
inactive: [1] | [2] | [3] | [4]

COc1cc(-c2nc(-c3ccc4c(c3)CC/C4=N\O)c(-c3ccncc3)[nH]2)ccc1OCCN1CCN(C)CC1
inactive: [1] | [2] | [3] | [4]

O=[N+]([O-])c1cccc(-c2nc3ccc(C4=N[C@@H]5CCCC[C@@H]5N4)cc3[nH]2)c1
inactive: [1] | [2] | [3] | [4]

Cc1cccc2[nH]c(-c3cccc(-c4ccc(NC(=O)Cc5ccc[n+]([O-])c5)cc4)c3)nc12
inactive: [1] | [2] | [3] | [4]

C/C(=N\O)C1=C(O)C(c2ccccc2)N(c2ccccc2)C1=O (stereo unspecified)
inactive: [1] | [2] | [3] | [4]

Oc1cccc(-c2nc(-c3ccc4oc5ccc(-c6nc(-c7cccc(O)c7)[nH]c6-c6ccccc6)cc5c4c3)c(-c3ccccc3)[nH]2)c1
inactive: [1] | [2] | [3] | [4]

CC(C)C[C@H](C(=O)N[C@H](C(=O)Nc1nccs1)C(C)(C)C)[C@H](CCC(F)(F)F)N(O)C=O
inactive: [1] | [2] | [3] | [4]

Nc1ccc(-c2nc3cc(C4=N[C@@H]5CCCC[C@@H]5N4)ccc3o2)cc1[N+](=O)[O-]
inactive: [1] | [2] | [3] | [4]

Cc1cc(-c2cc(-c3ccc(OCCN(C)C)cc3)[nH]c2-c2ccc3c(c2)CC/C3=N\O)ccn1
inactive: [1] | [2] | [3] | [4]

COc1ccc(C2=[N+]([O-])c3ccccc3C2=O)cc1
inactive: [1] | [2] | [3] | [4]

COc1ccc(Nc2nc(N/N=C/c3cc(Br)c(O)cc3O)nc(Nc3ccc([N+](=O)[O-])cc3)n2)cc1
inactive: [1] | [2] | [3] | [4]

CCC[C@@H]([C@H](CC(C)C)C(=O)N[C@@H](CCCN=C(N)NS(C)(=O)=O)C(=O)Nc1nccs1)N(O)C=O
inactive: [1] | [2] | [3] | [4]

CCC[C@@H]([C@H](CC(C)C)C(=O)N[C@@H](CCCCNC(=O)OCc1ccccc1)C(=O)Nc1ncccn1)N(O)C=O
inactive: [1] | [2] | [3] | [4]
